From PubChem BioAssay AID588689 (Southern Research Specialized Biocontainment Screening …, 2011)
The whole screen tested about 340,000 compounds, of which about 1,000 (0.29%) were called active. Cut-off read from the data, not from the text of the source: inconclusive = inhibition above about 29% without an active follow-up result; inactive = below that. A selection follows. Measured potencies and affinities stand elsewhere.

Molecular target: Genome polyprotein (Dengue virus type 2 (strain 16681-PDK53)) (UniProt P29991)
Assay: Dengue-2 NS5 methyltransferase inhibitors, primary screen, biochemical, confirmation dose response (AID 588689)
Settings: Dengue-2 NS5 methyltransferase capping enzyme assay, at 25 µM, stronger effect = higher value
[1] = measured here: pilot screen replicate inhibition

Genome polyprotein (Dengue virus type 2 (strain 16681-PDK53)), sequence (P29991 whole entry, looked up): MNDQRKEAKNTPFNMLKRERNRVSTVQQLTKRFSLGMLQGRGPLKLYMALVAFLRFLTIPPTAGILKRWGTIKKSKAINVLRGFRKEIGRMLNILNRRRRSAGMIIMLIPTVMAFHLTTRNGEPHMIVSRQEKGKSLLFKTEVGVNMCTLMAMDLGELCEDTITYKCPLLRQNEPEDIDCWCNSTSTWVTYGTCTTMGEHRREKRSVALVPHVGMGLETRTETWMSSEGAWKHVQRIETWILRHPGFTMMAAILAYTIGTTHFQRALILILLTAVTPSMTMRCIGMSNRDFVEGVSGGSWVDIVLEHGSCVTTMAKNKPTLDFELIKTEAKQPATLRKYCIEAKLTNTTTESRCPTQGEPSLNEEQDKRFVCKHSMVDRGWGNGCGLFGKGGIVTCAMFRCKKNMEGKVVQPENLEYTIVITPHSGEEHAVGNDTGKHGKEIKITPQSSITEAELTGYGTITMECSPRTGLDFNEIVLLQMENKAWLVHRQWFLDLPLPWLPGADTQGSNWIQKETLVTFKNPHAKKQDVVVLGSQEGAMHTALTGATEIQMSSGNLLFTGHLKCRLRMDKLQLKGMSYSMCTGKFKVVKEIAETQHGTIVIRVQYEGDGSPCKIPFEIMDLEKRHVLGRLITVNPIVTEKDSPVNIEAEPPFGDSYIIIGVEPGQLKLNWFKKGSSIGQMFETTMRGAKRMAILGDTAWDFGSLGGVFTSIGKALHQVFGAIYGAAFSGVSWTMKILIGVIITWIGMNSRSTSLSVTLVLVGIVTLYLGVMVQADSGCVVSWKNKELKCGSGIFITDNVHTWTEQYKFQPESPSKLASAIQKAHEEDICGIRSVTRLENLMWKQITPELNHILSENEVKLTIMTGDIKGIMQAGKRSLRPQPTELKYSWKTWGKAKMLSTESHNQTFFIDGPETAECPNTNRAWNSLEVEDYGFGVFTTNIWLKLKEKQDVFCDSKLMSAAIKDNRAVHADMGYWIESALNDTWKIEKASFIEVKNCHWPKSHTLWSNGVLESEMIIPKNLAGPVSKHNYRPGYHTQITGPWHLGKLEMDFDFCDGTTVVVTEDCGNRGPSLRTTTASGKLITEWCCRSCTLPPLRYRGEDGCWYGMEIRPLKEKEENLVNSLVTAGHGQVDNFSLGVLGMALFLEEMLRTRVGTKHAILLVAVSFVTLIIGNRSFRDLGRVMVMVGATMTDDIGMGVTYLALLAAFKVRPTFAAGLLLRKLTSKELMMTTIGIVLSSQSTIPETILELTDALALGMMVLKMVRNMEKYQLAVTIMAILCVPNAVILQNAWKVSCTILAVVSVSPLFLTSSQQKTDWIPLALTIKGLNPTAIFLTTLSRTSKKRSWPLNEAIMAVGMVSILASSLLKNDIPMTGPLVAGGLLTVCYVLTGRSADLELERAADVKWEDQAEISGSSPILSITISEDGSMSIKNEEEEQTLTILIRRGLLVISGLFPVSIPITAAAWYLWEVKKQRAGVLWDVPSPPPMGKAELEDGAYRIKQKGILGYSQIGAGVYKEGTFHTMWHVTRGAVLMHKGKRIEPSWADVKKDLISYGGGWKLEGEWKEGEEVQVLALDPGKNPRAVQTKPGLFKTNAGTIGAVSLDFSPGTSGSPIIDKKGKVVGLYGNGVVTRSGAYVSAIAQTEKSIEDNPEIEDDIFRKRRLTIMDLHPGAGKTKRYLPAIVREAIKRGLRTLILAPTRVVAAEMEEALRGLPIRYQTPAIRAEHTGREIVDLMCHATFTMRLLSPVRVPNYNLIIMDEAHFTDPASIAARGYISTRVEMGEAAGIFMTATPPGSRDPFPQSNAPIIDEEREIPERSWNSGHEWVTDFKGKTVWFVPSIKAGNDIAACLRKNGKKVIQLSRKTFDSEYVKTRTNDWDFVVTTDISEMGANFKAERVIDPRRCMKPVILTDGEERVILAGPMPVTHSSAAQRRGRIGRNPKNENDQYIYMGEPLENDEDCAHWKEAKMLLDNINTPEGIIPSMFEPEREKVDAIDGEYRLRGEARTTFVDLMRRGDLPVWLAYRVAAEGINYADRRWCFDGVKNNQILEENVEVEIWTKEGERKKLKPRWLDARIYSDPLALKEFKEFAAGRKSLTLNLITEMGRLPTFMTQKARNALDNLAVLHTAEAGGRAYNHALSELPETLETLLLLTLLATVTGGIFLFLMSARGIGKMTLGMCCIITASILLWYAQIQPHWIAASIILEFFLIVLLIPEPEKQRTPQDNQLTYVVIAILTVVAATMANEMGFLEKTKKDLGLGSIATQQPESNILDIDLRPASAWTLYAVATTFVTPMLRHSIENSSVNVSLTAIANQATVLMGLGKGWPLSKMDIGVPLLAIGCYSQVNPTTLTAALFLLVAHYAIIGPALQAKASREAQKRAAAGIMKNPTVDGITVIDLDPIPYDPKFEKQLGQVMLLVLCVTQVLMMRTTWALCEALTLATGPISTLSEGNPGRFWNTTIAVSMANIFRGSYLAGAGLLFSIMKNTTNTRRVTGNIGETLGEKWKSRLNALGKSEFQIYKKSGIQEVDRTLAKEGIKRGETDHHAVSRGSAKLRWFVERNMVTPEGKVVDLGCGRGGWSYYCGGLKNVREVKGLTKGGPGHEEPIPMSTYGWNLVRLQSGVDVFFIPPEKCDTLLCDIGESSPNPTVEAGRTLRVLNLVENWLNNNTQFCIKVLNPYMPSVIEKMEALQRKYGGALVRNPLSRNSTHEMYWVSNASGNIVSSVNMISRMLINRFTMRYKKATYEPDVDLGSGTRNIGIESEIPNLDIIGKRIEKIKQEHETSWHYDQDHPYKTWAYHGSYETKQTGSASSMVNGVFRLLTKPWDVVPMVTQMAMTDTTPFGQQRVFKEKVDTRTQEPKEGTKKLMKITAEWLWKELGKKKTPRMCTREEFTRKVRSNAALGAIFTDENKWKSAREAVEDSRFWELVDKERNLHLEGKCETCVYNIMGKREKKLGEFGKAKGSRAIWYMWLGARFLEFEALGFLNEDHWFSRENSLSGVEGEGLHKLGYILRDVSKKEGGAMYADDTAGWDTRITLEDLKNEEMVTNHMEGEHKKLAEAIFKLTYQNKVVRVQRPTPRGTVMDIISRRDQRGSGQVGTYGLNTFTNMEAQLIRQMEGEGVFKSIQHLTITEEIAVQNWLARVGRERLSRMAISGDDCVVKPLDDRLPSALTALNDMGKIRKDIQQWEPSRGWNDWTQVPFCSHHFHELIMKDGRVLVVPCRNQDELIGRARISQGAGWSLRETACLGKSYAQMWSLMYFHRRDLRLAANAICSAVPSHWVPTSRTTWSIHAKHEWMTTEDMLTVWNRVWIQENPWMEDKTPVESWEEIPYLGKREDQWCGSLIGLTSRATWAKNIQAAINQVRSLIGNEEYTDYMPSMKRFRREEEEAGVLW

SMILES	inhibition	inhibition [1]
COc1ccc(NC(=S)N2CCC(C(=O)c3ccc(C)cc3)CC2)cc1	-11.5% (inactive)	–
Cc1ccc(C2=NNC(C(O)C(O)C(O)CO)S2)cc1 (configuration not stated)	-8.04% (inactive)	–
O=C(CCN1C(=O)/C(=C/c2ccccc2Cl)SC1=S)Nc1ccccn1	1.55% (inactive)	–
O=C(CCN1C(=O)S/C(=C/c2ccc(F)cc2)C1=O)Nc1ccc(O)c(C(=O)O)c1	19.6% (inactive)	–
COc1ccccc1/C=C1\SC(=S)N(CCC(=O)Nc2ccc(C(=O)O)c(O)c2)C1=O	19.8% (inactive)	–
O=C(CCN1C(=O)S/C(=C/c2ccccc2)C1=O)Nc1ccc(C(=O)O)c(O)c1	25.9% (inactive)	–
O=C(CCN1C(=O)/C(=C/c2ccccc2Cl)SC1=S)NNC(=O)c1ccccc1O	-5.13% (inactive)	–
O=C(CCN1C(=O)/C(=C\C=C\c2ccccc2)SC1=S)Nc1ccc(C(=O)O)cc1	9.75% (inactive)	–
O=C(CCN1C(=O)/C(=C/c2cccs2)SC1=S)Nc1ccc(C(=O)O)c(O)c1	15% (inactive)	–
O=C(CN1C(=O)S/C(=C\C=C\c2ccccc2)C1=O)Nc1ccccc1C(=O)O	24.3% (inactive)	–
CCN(Cc1nc2cc(Cl)ccc2c(=O)[nH]1)C(=O)c1cccc(NC(=O)c2cccs2)c1	-6.19% (inactive)	–
Cc1ccc(NC(=O)CCC(=O)c2ccccc2)cc1	-17.5% (inactive)	–
Cc1ccc(S(=O)(=O)NCCN2CCOCC2)c(C)c1C	3.68% (inactive)	–
O=C(Cc1ccc(Cl)cc1)N1CCC2(CC1)NCCc1[nH]cnc12	-10.7% (inactive)	–
Cc1cc(NC(=O)CCC(=O)N(c2ccc(F)cc2)C(C(=O)NC2CCCC2)c2cccnc2)no1 (configuration not stated)	6.51% (inactive)	–
O=C(CCCN1C(=O)/C(=C/c2ccc3c(c2)OCO3)SC1=S)Nc1cccc(C(=O)O)c1	0.32% (inactive)	–
O=C(CCN1C(=O)/C(=C/c2ccc3c(c2)OCO3)SC1=S)Nc1ccccc1	2.89% (inactive)	–
CC(C)c1ccc(C2N3CC4([N+](=O)[O-])CN2CC([N+](=O)[O-])(C3)C4(C)C)cc1 (configuration not stated)	-2.65% (inactive)	–
COc1ccc(/C=C2/NC(=O)N(Cc3ccccc3F)C2=O)cc1OC	0.77% (inactive)	–
COc1ccccc1N1C(=O)Cc2ccccc2C1=O	1.63% (inactive)	–
COc1ccc(C)cc1CN1C(=O)c2ccccc2C1=O	-12.4% (inactive)	–
COc1ccc(C=O)cc1CN1C(=O)c2ccccc2C1=O	5.3% (inactive)	–

SMILES	inhibition	inhibition [1]
COc1ccc2c(c1)C(=O)N(c1ccccc1OC)C(=O)C2	0.7% (inactive)	–
COc1ccc(/C=C2\C(=O)NC(=O)c3ccccc32)cc1OC	25.5% (inactive)	–
O=c1cc(Cl)[nH]c(=O)n1Cc1ccc(F)cc1	-9.54% (inactive)	–
Cc1cc(C)cc(NC(=O)c2ccc(NC(=O)c3ccco3)cc2)c1	-0.32% (inactive)	–
N#CCC(=O)Nc1ccc(C(=O)NNC(=O)CCN2CCN(c3ccccc3)CC2)cc1	-13.1% (inactive)	–
CCC[C@@H](CN1CCC[C@H]1CN1C(N)=NC[C@H]1CC(C)C)N1C[C@@H](Cc2ccccc2)N(CCCC2CCCC2)C1=N	-0.66% (inactive)	-1.83%
CC(CN1CCN(Cc2ccccc2)CC1)OC(=O)c1ccco1 (configuration not stated)	2.3% (inactive)	–
O=C(O)C/C(=C\c1ccc(N2CCOCC2)c([N+](=O)[O-])c1)c1nc2ccccc2s1	6.96% (inactive)	–
O=C(O)CC/C(=C\c1ccc(N2CCOCC2)c([N+](=O)[O-])c1)c1nc2ccccc2s1	24% (inactive)	–
CN(c1ccccc1)c1ccc(/C=C(\CCC(=O)O)c2nc3ccccc3s2)cc1[N+](=O)[O-]	26.1% (inactive)	–
Cc1ccc(/C=C(\CCC(=O)O)c2nc3ccccc3s2)cc1[N+](=O)[O-]	13.8% (inactive)	–
COc1ccc(NC(=O)C2CCCCN2S(=O)(=O)c2ccc(F)cc2)cc1 (configuration not stated)	-2.91% (inactive)	–
Cc1csc2nc(=O)c3ccccc3n12	-0.7% (inactive)	–
Oc1c(Cl)cc(Cl)cc1CNc1nc2ccccc2[nH]1	-17.7% (inactive)	–
Cc1cccc(NCc2cc(Cl)cc(Cl)c2O)n1	-2.76% (inactive)	–
O=C(CSc1nnc2scc(-c3ccccc3)n12)NCc1ccc2c(c1)OCO2	-2.59% (inactive)	–
Nc1c(Cl)cc2c(c1Oc1ccccc1)C(=O)c1ccccc1C2=O	0% (inactive)	–
NC1=C(Cl)C(=O)c2ccccc2C1=O	-5.02% (inactive)	–
Cc1cc(C)n(CC(=O)NNC(=O)COc2ccc(Cl)cc2Cl)n1	-9.01% (inactive)	–
COc1ccc2c(c1)[nH]c1c(=O)n(CCN3CCOCC3)cnc12	-4.77% (inactive)	–
O=C(CN(C(=O)Cn1nnc(-c2ccc(F)cc2)n1)c1ccc(F)cc1)NC1CCCC1	-4.85% (inactive)	–
O=C(NCc1ccco1)c1nc2c(nnn2Cc2ccccc2Cl)c(=O)[nH]1	-1.35% (inactive)	–

SMILES	inhibition	inhibition [1]
O=C(NCc1cccs1)c1nc2c(nnn2Cc2ccc(F)cc2)c(=O)[nH]1	-3.42% (inactive)	–
COc1cc(/C=C2\SC(=O)N(c3ccc(Cl)cc3)C2=O)cc([N+](=O)[O-])c1O	3.7% (inactive)	–
COc1cc(/C=C2\SC(=O)N(Cc3ccc(F)cc3)C2=O)cc([N+](=O)[O-])c1O	14.6% (inactive)	–
CC(C)c1ccc(CCNC(=O)CCNS(=O)(=O)c2ccc(Br)cc2)cc1	2.95% (inactive)	–
CC1CCCN(CCCOc2ccc(Br)cc2Cl)C1 (configuration not stated)	-5.92% (inactive)	–
C=CCn1c(SCC(=O)c2[nH]c(C)c(C(=O)OCC)c2C)nc2scc(-c3ccccc3)c2c1=O	0.73% (inactive)	–
O=c1cc(-c2ccccc2)nc(SCc2ccccc2F)[nH]1	-2.34% (inactive)	–
CCC1Nc2ccccc2-c2nnc(SC)nc2O1 (configuration not stated)	6.45% (inactive)	–
CCSc1nnc2c(n1)OC1(CCCC1)Nc1ccccc1-2	-4.17% (inactive)	–
Nc1ccccc1-c1nnc(SCc2ccccc2F)[nH]c1=O	2.71% (inactive)	–
Cc1[nH]c(C)c(S(=O)(=O)N(Cc2ccccc2)C(C)C)c1C(=O)N1CCCC1	-0.98% (inactive)	–
COc1ccc(S(=O)(=O)N2CCN(C(=O)CCOc3ccccc3)CC2)cc1OC	4.1% (inactive)	–
Cc1ccc2c(c1C)NC(C(=O)O)C1CC=CC21 (configuration not stated)	9.74% (inactive)	–
CCN(CC(=O)Nc1ccc(NC(C)=O)cc1)C(=O)c1ccc(NC2CC2)c([N+](=O)[O-])c1	-1.48% (inactive)	–
O=C(O)C1CCC(NSc2ccccc2[N+](=O)[O-])CC1 (configuration not stated)	7.73% (inactive)	–
CCN(CC(=O)Nc1ccc(NC(C)=O)cc1)C(=O)c1ccc(N2CCC(C)CC2)c([N+](=O)[O-])c1	-0.77% (inactive)	–
O=C(O)c1ccccc1NSc1ccccc1[N+](=O)[O-]	21.6% (inactive)	–
O=C(O)c1cccc2c1-c1c(cccc1[N+](=O)[O-])C2	-1.17% (inactive)	–
Cc1occc1C(=O)NNC(=O)COc1ccc(Br)cc1Br	-1.83% (inactive)	–
CCNC(=O)C1CCCN(c2nc(C)cc(C)n2)C1 (configuration not stated)	3.17% (inactive)	–
Cc1nn(C(=O)c2ccc3c(c2)OCO3)c(N)c1-c1ccccc1	-2.78% (inactive)	–
CCc1ccc(/C=C2\SC(=S)N(CCCC(=O)Nc3nccs3)C2=O)cc1	5.18% (inactive)	–

SMILES	inhibition	inhibition [1]
COc1ccc(C(=O)Cn2c(C(C)=O)nc3ccccc32)cc1	-4.63% (inactive)	–
COc1ccc(N2CCN(C(=O)CC3NC4CCCCC4NC3=O)CC2)cc1 (configuration not stated)	4.8% (inactive)	-0.61%
CCC(Oc1ccccc1)C(=O)N1CCN(S(=O)(=O)c2ccccc2)CC1 (configuration not stated)	-3.63% (inactive)	–
Cc1cccc(C)c1N(CC(=O)NCc1ccco1)C(=O)CNS(=O)(=O)c1ccc(F)cc1	-7.48% (inactive)	–
CC1(C)C(=O)C2(CCCCC2)C(=O)OC1c1ccc(O)cc1 (configuration not stated)	5.67% (inactive)	–
O=S(=O)(c1ccc(Br)cc1Cl)N1CCN(CCO)CC1	0.74% (inactive)	–
Cc1cc(=O)oc2c(CN3CCN(CCO)CC3)c(O)ccc12	-1.72% (inactive)	–
OCCOCCN1CCN(C(=S)Nc2ccccc2)CC1	-12.4% (inactive)	–
O=[N+]([O-])c1ccc(N2CCN(CCOCCO)CC2)c([N+](=O)[O-])c1	-3.06% (inactive)	–
Cc1noc(C)c1C(=O)OCC(=O)N1CCc2ccccc21	-4.42% (inactive)	–
CN(C(=O)c1ccc(NC(=O)Cc2ccc(NC(=O)C3CCCN(C(=O)C4CCC4)C3)cc2)cc1)C1CC1 (configuration not stated)	-5.79% (inactive)	–
Cc1ccc(NC(=O)CSc2nncs2)cc1Cl	-5.19% (inactive)	–
O=C(c1ccc(F)cc1F)N1CCCc2ccccc21	-15% (inactive)	–
Cc1ccccc1C(=O)Nc1ccc(S(=O)(=O)Nc2onc(C)c2C)cc1	-6.85% (inactive)	–
Cc1noc(NS(=O)(=O)c2ccc(NC(=O)c3ccc(F)cc3)cc2)c1C	11.3% (inactive)	–
Cc1noc(NS(=O)(=O)c2ccc(NC(=O)c3cc(F)c(F)c(F)c3F)cc2)c1C	8.65% (inactive)	–
Cc1noc(NS(=O)(=O)c2ccc(NC(=O)c3cccc(S(=O)(=O)Nc4ccccc4F)c3)cc2)c1C	-5.34% (inactive)	–
CC(=O)C1=C(O)C(=O)N(Cc2ccccc2)C1c1ccc(N(C)C)cc1 (configuration not stated)	-5.27% (inactive)	-5.49%
CC(C1CC1)N(Cc1ccccc1)C(=O)NC(=O)c1cccc(F)c1 (configuration not stated)	-0.76% (inactive)	–
O=C(CN1C(=O)C2CC=CCC2C1=O)Nc1cc(C(F)(F)F)ccc1N1CCCC1 (configuration not stated)	4.32% (inactive)	–
CC1(C)CC[C@]2(C(=O)O[C@@H]3O[C@H](CO)[C@@H](O)[C@H](O)[C@H]3O)CC[C@]3(C)C(=CCC4[C@@]5(C)CC[C@H](O[C@@H]6O[C@H](C(=O)O)[C@@H](O[C@H]7OC[C@@H](O)[C@@H](O)[C@@H]7O)[C@H](O)[C@H]6O)C(C)(C)C5CC[C@]43C)[C@@H]2C1 (some centres not stated)	-9.97% (inactive)	–
CC1(C)CC[C@]2(C(=O)O[C@@H]3OC(CO)[C@@H](O)[C@H](O)[C@H]3O)CC[C@]3(C)C(=CCC4[C@@]5(C)CC[C@H](O[C@@H]6OC(C(=O)O)[C@@H](O)[C@H](O)[C@H]6O)C(C)(C)C5CC[C@]43C)[C@@H]2C1 (some centres not stated)	20.2% (inactive)	2.42%
